Assay results taken from PubChem BioAssay (Tox21).
Inconclusive results are not listed. Active and inactive are the calls of the source. The call rests on the fitted dose curve; in most records, active means well fitted cell-killing curve with a large enough effect in the repeat runs; inconclusive means weak or mixed curves, or effect the other way; inactive means flat fitted curve, though single readings scatter.
On the % scale 0 is the no-effect control and ±100 the full control effect; potency means the concentration at half of the fitted maximal effect.

Assay: cAMP Responsive Elements (CRE) small molecule agonists, cell-based qHTS assay: qHTS cell viability counter screen (AID 2060914); further: nearly all actives have a fitted effect of over 50% in size
Details: CRE-bla HEK293T viability, CellTiter-Glo luminescence, 5 h; series mostly up to 92.4 µM; activity change, negative = cytotoxicity: at the top concentration
Method in brief: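 Cells are seeded and incubated 18 h, treated with compounds in DMSO for 3 h, read for the bla reporter, then given CellTiter-Glo; luminescence is measured after 30 min at room temperature.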
In the case of `CC(C)C(O)C(C)(C)CO` (stereo not given), the “activity change, negative = cytotoxicity” value is reported as 18.8% (inactive). For `Clc1ccc(C(Cn2ccnc2)OCc2c(Cl)cccc2Cl)c(Cl)c1` (stereo not given), the “activity change, negative = cytotoxicity” value was -1.93% [at 42.5 µM] (inactive). In the case of `O=c1cc(-c2ccccc2)oc2ccc3ccccc3c12`, the Potency is reported as 21.7 µM (active). With `O=C1CC[C@@H](C(=O)O)N1` the “activity change, negative = cytotoxicity” value was 20.6% [at 42.5 µM] (inactive). With `CCCCC(CC)COC(=O)c1ccccc1` (stereo not given) the “activity change, negative = cytotoxicity” value was -4.48% (inactive). With `Cc1c(-c2ccc(O)cc2)n(Cc2ccc(OCCN3CCCCCC3)cc2)c2ccc(O)cc12` the “activity change, negative = cytotoxicity” value was -10.5% [at 42.5 µM] (inactive). With `CCCC(C)CC` (stereo not given) the “activity change, negative = cytotoxicity” value was -0.0065% (inactive). For `OCCN1CCN(CCCN2c3ccccc3Sc3ccc(Cl)cc32)CC1`, the “activity change, negative = cytotoxicity” value was 0.153% [at 42.5 µM] (inactive). In the case of `CC(C)(C#N)Nc1nc(Cl)nc(NC2CC2)n1`, the “activity change, negative = cytotoxicity” value is reported as -24.4% (inactive). With `CC(C(O)c1ccccc1)N(C)CCOC(c1ccccc1)c1ccccc1` (stereo not given) the “activity change, negative = cytotoxicity” value was -10% [at 42.5 µM] (inactive). In the case of `Brc1c2ccccc2cc2ccccc12`, the “activity change, negative = cytotoxicity” value is reported as -0.223% (inactive). For `[Ca+2]`, the “activity change, negative = cytotoxicity” value was -4.75% (inactive). In the case of `CCSCC`, the “activity change, negative = cytotoxicity” value is reported as 17.1% (inactive). With `CC1=C(/C=C/C(C)=C/C=C/C(C)=C\C=O)C(C)(C)CCC1` the “activity change, negative = cytotoxicity” value was 9.58% (inactive). In the case of `Cc1cc(=O)[nH]c(C(C)C)n1`, the Potency is reported as “inactive”. In the case of `CCCCCCCCCCCCCCCCN(C)C`, the activity change, negative = cytotoxicity is reported as -12.8% [at 8.39 µM] (inactive). For `CN1CCC(N(Cc2cccs2)c2ccccc2)CC1`, the “activity change, negative = cytotoxicity” value was 1.68% [at 42.5 µM] (inactive). In the case of `Cc1cc(C(C)(C)C)c(O)c(C)c1CC1=NCCN1`, the “activity change, negative = cytotoxicity” value is reported as -0.41% [at 42.5 µM] (inactive). With `O=C(O)CN(CCN(CC(=O)O)CC(=O)O)CC(=O)O` the activity change, negative = cytotoxicity was -20.1% [at 3.27 µM] (inactive). With `CCN(CC)CC` the “activity change, negative = cytotoxicity” value was -1.77% (inactive). In the case of `CC(C)(C)c1cc(CCC(=O)OCC(COC(=O)CCc2cc(C(C)(C)C)c(O)c(C(C)(C)C)c2)(COC(=O)CCc2cc(C(C)(C)C)c(O)c(C(C)(C)C)c2)COC(=O)CCc2cc(C(C)(C)C)c(O)c(C(C)(C)C)c2)cc(C(C)(C)C)c1O`, the “activity change, negative = cytotoxicity” value is reported as -0.902% [at 42.5 µM] (inactive). In the case of `Cc1cnc(NC(=O)C2=C(O)c3ccccc3S(=O)(=O)N2C)s1`, the Potency is reported as “inactive”. With `O=S(O)O` the activity change, negative = cytotoxicity was 3.71% [at 18.9 µM] (inactive). For `COC(=O)CC(C)CCC=C(C)C` (stereo not given), the “activity change, negative = cytotoxicity” value was -0.545% (inactive). In the case of `Cc1sccc1Br`, the “activity change, negative = cytotoxicity” value is reported as 1.67% [at 42.5 µM] (inactive). For `CCOC(=O)C(=O)OCC`, the “activity change, negative = cytotoxicity” value was 1.39% (inactive). For `CCCCC`, the “activity change, negative = cytotoxicity” value was 1.27% (inactive). With `Cc1cc(=O)oc2cc(O)cc(O)c12` the “activity change, negative = cytotoxicity” value was -0.184% (inactive). With `C[C@@H]1[C@H](O)[C@@H](C)/C=C/C=C\C=C\C=C\C=C\C=C\C=C\[C@H](O[C@@H]2O[C@H](C)[C@@H](O)[C@H](N)[C@@H]2O)C[C@@H]2O[C@](O)(C[C@@H](O)C[C@@H](O)[C@H](O)CC[C@@H](O)C[C@@H](O)CC(=O)O[C@H]1C)C[C@H](O)[C@H]2C(=O)O` (stereo in doubt) the “activity change, negative = cytotoxicity” value was 6.09% (inactive). In the case of `COC(C)(C)OC`, the “activity change, negative = cytotoxicity” value is reported as 5.63% (inactive). In the case of `Cc1ccc(C(=O)c2ccccc2)cc1`, the “activity change, negative = cytotoxicity” value is reported as -11.9% (inactive). For `Brc1nc2ccccc2s1`, the Potency was “inactive”. For `CN(C)/N=N/c1nc[nH]c1C(N)=O`, the Potency was “inactive”. In the case of `CCOc1ccc([N+](=O)[O-])cc1`, the “activity change, negative = cytotoxicity” value is reported as -20.2% (inactive). For `CC[N+](C)(C)c1cccc(O)c1`, the “activity change, negative = cytotoxicity” value was -7.27% [at 42.5 µM] (inactive). With `CN1CCN(CCCN2c3ccccc3Sc3ccc(C(F)(F)F)cc32)CC1` the “activity change, negative = cytotoxicity” value was -21.5% [at 42.5 µM] (inactive). For `CCCCCCCCCCCCCCCC[N+](C)(C)CCN(Cc1ccc(OC)cc1)c1ncccn1`, the Potency was 26.6 µM (active). With `CCOC(=O)[C@H](CCc1ccccc1)N[C@H]1CCc2ccccc2N(CC(=O)O)C1=O` the “activity change, negative = cytotoxicity” value was 10.7% [at 42.5 µM] (inactive). With `Oc1ccc(-c2ccccc2)c(Cl)c1` the “activity change, negative = cytotoxicity” value was -21.1% (inactive). For `CC12CCCC=C1C(=O)OC2=O` (stereo not given), the “activity change, negative = cytotoxicity” value was -5.54% (inactive).
